Screening data deposited in PubChem by several laboratories.
Hits are enriched below; roughly 4.9% of the tested compounds scored in any of these assays.
NALP1 yeast inh: NALP1 inflammasome inhibitors in reconstituted yeast, colorimetric, S. cerevisiae, triplicate retest; hit rate 0.61% among 280,000; inhibition, % at 10 µM; AID 2071, 2009; S. cerevisiae NALP1/ASC/caspase-1 growth, X-gal OD620, 72 h; in the data active = inhibition mostly above about 24%, no sharp cut-off; inactive = mostly below about 32%
SKKanGAS inh: S. pyogenes SKKanGAS growth inhibitors in kanamycin, primary screen, streptokinase expression inhibitor project, SKKanGAS strain, BacTiter-Glo luminescence; inhibition, % at 7.5 µM; hit rate 1.3% among 300,000; AID 1662, 2009; 6 h;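 active = mean replicate score, as percent of positive control median, at least 50; inconclusive = mean below 50 but one replicate at or above 50; inactive = mean and every replicate below 50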;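 also: strain carries kanamycin resistance gene driven by streptokinase promoter and grows in 40 µg/ml kanamycin; loss of luminescence reflects streptokinase promoter inhibition or plain growth inhibition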
TIM10 inh: growth inhibitors of isogenic TIM10 control yeast, primary screen, counter-screen for tim10-1 yeast inhibitor project, luminescence, uHTS; inhibition, % at 10 µM; hit rate 1.4% among 330,000; S. cerevisiae TIM10 strain growth, BacTiter-Glo luminescence, 24 h;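 active = inhibition of 40% or more at the single tested concentration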;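 also: wild-type TIM10 isogenic control strain grown at permissive 25 °C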
tim23-1 inh: growth inhibitors of tim23-1 mutant yeast, primary screen, luminescence, uHTS; S. cerevisiae tim23-1 growth, BacTiter-Glo luminescence, 24 h; inhibition, % at 20 µM; hit rate 1.3% among 330,000;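 active = growth inhibition of the mutant yeast at or above 50%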;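 also: temperature-sensitive mutant grown at 25 °C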
tim10-1 inh: growth inhibitors of tim10-1 mutant yeast, primary screen, luminescence, uHTS. S. cerevisiae tim10-1 ts strain growth, BacTiter-Glo, 24 h. inhibition, % at 20 µM. hit rate 2.2% among 330,000;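 active = inhibition of at least 40%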;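 also: mutant grown at 25 °C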
NLRP3 yeast inh: NALP3 inflammasome inhibitors in reconstituted yeast, primary screen, luminescence, uHTS | hit rate 0.39% among 330,000 | Yeast reconstituted NLRP3/ASC/caspase-1, beta-gal luminescence, 24 h | inhibition, % at 10 µM | AID 2825, 2010;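 active = inhibition of 50% or more; inactive = inhibition below 50%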
tim10 confirm: growth inhibitors of wild-type TIM10 yeast, confirmation, counter-screen for tim10-1 synthetic lethality project, single concentration, luminescence, S. cerevisiae; shares compounds with TIM10 inh; S. cerevisiae tim10 strain growth, BacTiter-Glo luminescence, 24 h; inhibition, % at 10 µM; hit rate 63% among 4,600;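 active = inhibition of yeast growth at or above a set limit in either of two replicates at 10 µM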; also: this counterscreen used the strain with wild-type TIM10
Hits are given with their value; 0 = inactive; ? = inconclusive; - = no result shown.

SMILES	NALP1 yeast inh	SKKanGAS inh	TIM10 inh	tim23-1 inh	tim10-1 inh	NLRP3 yeast inh	tim10 confirm
CCC1CCCCN1C(=O)CSc1nnc2nc(C)cc(C)n12 (configuration not stated)	-	-	43	0	0	0	0
CCCS/C(N)=N/N=C/c1ccccc1O	0	0	0	0	0	0	-
CCc1nc2c(cnn2-c2ccc(Cl)cc2)c(=O)n1-c1ccc(OC)cc1	0	51.6	41.6	0	0	0	0
O=C(CCc1nc2ccccc2s1)Nc1ccccc1	0	0	47.0	0	0	0	0
O=Cc1c(NCc2ccccc2Cl)c2ccccc2[nH]c1=O	0	0	0	0	0	0	-
c1ccc(C(c2nnnn2C2CCCC2)N2CCN(c3nc4ccccc4s3)CC2)cc1 (configuration not stated)	0	0	47	0	0	0	0
CCCCC(=O)NC(=S)Nc1ccccc1N1CCCCC1	0	0	44.5	0	0	0	0
O=c1oc2ccccc2c(Nc2cccc3ccccc23)c1[N+](=O)[O-]	0	0	49	0	0	0	36
COc1ccc(-n2cnc3scc(-c4ccc(OC)c(OC)c4)c3c2=O)cc1	0	0	40.1	0	0	0	0
CCOC(=O)N1CCN(C(=O)c2cc(S(=O)(=O)N3CCc4ccccc43)ccc2OC)CC1	-	0	0	0	0	0	-
CN(C)S(=O)(=O)c1ccc(N2CCCC2)c(C(=O)Nc2ccccc2Br)c1	-	0	0	0	0	0	-
COc1ccc(-c2sc3ccccc3c2-c2ccc(OCCN3CCCCC3)cc2)cc1	-	-	0	0	0	0	-
Nc1ccc(-c2nc3ncccc3o2)c(Cl)c1	0	0	42	0	0	0	0
O=C1c2ccccc2C(=O)C1c1ccc2ccccc2n1	0	0	58	0	0	0	46
O=C(NCc1ccc(Cl)cc1)c1ccc(Br)o1	0	0	68	0	0	0	0
Cc1noc(C)c1CSCC(=O)Nc1ccccc1N1CCCCC1	-	0	0	0	0	0	-
CCN(CC)CCn1nc2c3c(cccc3c1=O)-c1ccccc1-2	0	-	0	0	0	0	-
COc1cc(/C=N/NC(=S)NC2CC3C=CC2C3)cc(OC)c1OC (configuration not stated)	0	0	49.0	0	0	0	30.8
Cc1ccc(S(=O)(=O)N2CCCCC2)cc1NC(=O)COC(=O)c1ccc2c(c1)OCO2	0	0	0	0	0	0	-
S=c1[nH]nc(-c2cc3ccccc3o2)n1Cc1ccccc1	0	0	52	0	0	0	48
O=[N+]([O-])/C=C/c1cn(Cc2ccccc2)c2ccccc12	0	0	46	0	0	0	56
CN(Cc1ccccc1)C(=O)CCS(=O)(=O)c1ccc2c(c1)n(C)c(=O)c(=O)n2C	0	0	40.4	0	0	0	0
COc1ccc(S(=O)(=O)N2CCN(CC(=O)Nc3c(C)n[nH]c3C)CC2)cc1OC	-	-	0	0	0	0	-
Cc1ccc(Nc2n[nH]c(C)c2[N+](=O)[O-])cc1	0	0	0	0	0	0	-
CC1CCCN(C(=O)C2CCN(S(=O)(=O)c3cccs3)CC2)C1 (configuration not stated)	-	-	0	0	0	0	-
SMILES	NALP1 yeast inh	SKKanGAS inh	TIM10 inh	tim23-1 inh	tim10-1 inh	NLRP3 yeast inh	tim10 confirm
O=C(c1ccc([N+](=O)[O-])o1)N1CCN(c2nc3c(Cl)cccc3s2)CC1	-	0	56	0	0	0	85
Cc1ccc(C)c(NC(=S)N2CCN(c3cccc(C(F)(F)F)c3)CC2)c1	0	0	0	0	0	0	-
Cc1ccc(C)c(S(=O)(=O)N2CCN(C(=O)Cn3[nH]c(=O)c4ccccc4c3=O)CC2)c1	-	0	0	0	0	0	-
Cc1ccc(NCc2nnc(SCC(=O)N(Cc3ccccc3)C(C)(C)C)o2)c(C)c1	0	0	40.5	0	0	0	0
O=C(Nc1cnn(Cc2ccc(Cl)c(Cl)c2)c1)C12CC3CC(CC(C3)C1)C2	0	?	55.7	0	0	0	42.9
Cc1cccc(-c2n[nH]c(=S)n2Cc2ccccc2)c1	0	0	41	0	0	0	0
O=C(COc1ccccc1[N+](=O)[O-])N(Cc1ccco1)C1CCS(=O)(=O)C1 (configuration not stated)	0	0	0	0	0	0	-
Oc1ccccc1-c1nc(NCc2ccco2)c2ccccc2n1	0	0	0	0	0	0	-
CCOC(=O)c1c(S(=O)(=O)N2CCC(C)CC2)c(C)n(C)c1C	0	0	0	0	0	0	-
O=C(C1CCN(c2nc(-c3ccccc3)nc3c2CCC3)CC1)N1CCCC1	0	0	0	0	0	0	-
CCOc1ccc(N/C(SCc2cccc([N+](=O)[O-])c2)=C(/C#N)C(N)=O)cc1	0	0	45.7	0	0	0	41.5
Cc1ccc(C)c(Nc2ncccc2C(=O)NCc2cccs2)c1	0	0	44.5	0	0	0	44.1
O=C1c2ccccc2-c2nnc(-c3ccc(O)cc3)cc21	0	0	50	0	0	0	31
Oc1ccc(/C=N/n2c3ccccc3c3ccccc32)cc1	0	71	44	0	0	0	75
CC(CCC(=O)O)C1CCC2C3CCC4C[C@H](O)CCC4(C)C3CC(=O)C12C (some centres not stated)	0	0	0	0	0	0	-
C[n+]1c2n(c3ccccc31)N=C(c1ccc(Cl)cc1)CS2	0	0	41	0	0	0	44
O=C(C[C@H]1C[C@H](C(=O)N2CCCCC2)[C@@]2(CCc3ccccc3)c3[nH]c4ccc(Cl)cc4c3CCN2C1=O)NCCC1=CCCCC1	-	-	0	0	0	-	-
COc1ccc(-c2[nH]n(-c3ccc([N+](=O)[O-])cc3)c(=O)c2C=NCc2ccncc2)cc1	0	-	43	0	0	0	0
COc1cc2c(cc1OC)CN(C(=O)/C=C/c1cccc([N+](=O)[O-])c1)CC2	0	0	0	0	0	0	-
Cc1ccc(-n2c(-c3c(-c4ccccc4)noc3C)n[nH]c2=S)cc1	0	0	0	0	0	0	-
CC(Sc1ccccc1)C(=O)N/N=C/c1cccnc1 (configuration not stated)	0	0	0	0	0	0	-
CC(C)Cn1nc(NC(=O)C2CCCO2)c2cc3ccccc3nc21 (configuration not stated)	0	0	0	0	0	0	-
Cc1cc(C=O)c(C)n1-c1ccc(NC2CCCC2)c([N+](=O)[O-])c1	-	0	0	0	0	0	-
COc1ccc(C(=O)COC(=O)c2nn(C)cc2Cl)cc1	0	0	0	0	0	0	-
CC(=O)Nc1ccc2nc(NC(=O)c3ccc([N+](=O)[O-])s3)sc2c1	0	0	0	0	0	0	-
Cc1cc(NC(=O)CCCS(=O)(=O)c2nc(-c3cccs3)cc(C(F)(F)F)n2)no1	0	0	48.6	0	0	0	37.3
